# Screening results: PubChem BioAssay, National Center for Advancing Translational Sciences (NCATS)
# In the library only some 19% were active in any assay of this set; here they are far more common.
# TDP1 cell noCPT – qHTS for Inhibitors of human tyrosyl-DNA phosphodiesterase 1 (TDP1): qHTS in cells in absence of CPT; DT40 Tdp1-/- hTDP1 cells, no CPT, ATP luminescence, 48 h; Potency, µM (highest dose often 46.2 µM), without a hit: at the highest dose activity change, negative = growth inhibition, actives largely listed as inhibitors; actives 15% (n = 420,000); further: potency means the concentration at half of the fitted maximal effect; on the % scale 0 is the no-effect control and ±100 the full control effect; nearly all actives have a fitted effect of over 55% in size
#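 Chicken DT40 Tdp1-/- cells complemented with human TDP1, screened without camptothecin (DMSO vehicle only), 400 cells/well. Compounds pin-transferred, cells incubated at 37 °C for at least 48 hr. Growth read as ATP-dependent luminescence (CellTiter-Glo, 30 min at RT).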
# S-ASM inh – blocks human secretory acid sphingomyelinase | placental ASM, HMU-PC fluorogenic substrate, 60 min | Potency, µM (series often up to 57.5 µM), without a hit: at the highest dose activity change, negative = inhibition, hits mostly inhibitors | actives 0.006% (n = 340,000); further: potency means the concentration at half of the fitted maximal effect
# Target sequence (P17405 47-631 limits assumed): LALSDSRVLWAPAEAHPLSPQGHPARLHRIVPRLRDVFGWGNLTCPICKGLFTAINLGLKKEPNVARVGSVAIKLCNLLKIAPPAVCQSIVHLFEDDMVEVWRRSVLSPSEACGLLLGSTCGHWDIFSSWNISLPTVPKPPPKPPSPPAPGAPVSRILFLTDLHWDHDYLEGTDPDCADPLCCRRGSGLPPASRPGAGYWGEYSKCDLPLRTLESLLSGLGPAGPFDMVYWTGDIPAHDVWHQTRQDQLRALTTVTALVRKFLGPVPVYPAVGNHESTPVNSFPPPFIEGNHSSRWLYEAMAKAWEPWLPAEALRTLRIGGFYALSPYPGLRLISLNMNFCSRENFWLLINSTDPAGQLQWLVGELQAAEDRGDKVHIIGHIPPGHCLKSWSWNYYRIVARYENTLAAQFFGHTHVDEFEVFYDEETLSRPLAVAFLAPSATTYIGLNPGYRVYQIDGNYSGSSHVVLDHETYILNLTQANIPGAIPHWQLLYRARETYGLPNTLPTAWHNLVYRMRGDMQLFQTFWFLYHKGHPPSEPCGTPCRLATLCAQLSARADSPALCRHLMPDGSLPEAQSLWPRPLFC
#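 Fluorescence read-out (Ex 386 nm, Em 447 nm) after stopping the reaction at pH 10. Enzyme: ASM from human placenta; substrate HMU-PC0, 9 uM final; 60 min, 37 °C. Compound preincubation 10 min, ambient temperature.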
# IL-1B inflam inh – blocks inflammasome-driven IL-1 beta release | THP-1 LPS/ATP IL-1B secretion, AlphaLISA, 16 h; hits give low values | actives 4.7% (n = 360,000) | activity change, % at 57.5 µM | AID 743279; in the data active means activity change below about -50%; inconclusive means mostly about -30% to -49%; further: on the % scale 0 is the no-effect control and ±100 the full control effect
#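 THP-1 cells pretreated 1 hr with compounds (up to 57.5 uM final), then stimulated with LPS (250 ng/mL final) plus ATP (1.25 mM final); secreted IL-1B measured by AlphaLISA after 16 hr, decreased signal indicating inhibition.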
# HepG2 tox – HepG2 cytotoxicity, counter-screen for TGF-b inhibitors; HepG2 CAGA-GFP viability, ATP luminescence, 18 h; Potency, µM (doses to about 46.1 µM), for the others: at the top dose activity change, negative = cytotoxicity, usual class: cytotoxic; actives 0.76% (n = 410,000); AID 588856; further: potency means the concentration at half of the fitted maximal effect
#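 HepG2 CAGA-GFP cells (1000/well, DMEM with 1% FBS) received compound, then TGF-beta at 500 pg/mL final, and were incubated 18 hours at 37 degrees C. Viability was read by CellTiter-Glo luminescence. Media-only wells were set as complete cell-killing and DMSO as no toxicity.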
# TDP1 cell CPT – DT40-hTDP1 cell growth loss with CPT; chicken DT40 Tdp1-/-;hTDP1 cells + 20 nM CPT, ATP luminescence, 48 h; Potency, µM (series often up to 46.2 µM), for the others: top-dose activity change, negative = growth inhibition, actives largely listed as inhibitors; actives 12% (n = 420,000); AID 686979; further: potency means the concentration at half of the fitted maximal effect; on the % scale 0 is the no-effect control and ±100 the full control effect; nearly all actives have a fitted effect of over 55% in size
#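 Cell growth measured by CellTiter-Glo luminescence after a minimum 48 h, 37 C compound exposure with 20 nM CPT in Tdp1-knockout DT40 cells stably expressing hTDP1, seeded 400/well; qHTS titration format.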
# TGFb SMAD3 inh – inhibitors of TGF-b signaling | AID 588855 | Potency, µM (titrated, usually from 46.1 µM), inactives show at the highest dose activity, negative = inhibition, hits mostly inhibitors | HepG2 CAGA-GFP TGF-b/SMAD3 reporter, GFP fluorescence, 18 h; TGF-beta stimulated, 500 pg/mL final | actives 1.2% (n = 410,000); further: potency means the concentration at half of the fitted maximal effect; on the % scale 0 is the no-effect control and ±100 the full control effect; nearly all actives have a fitted effect of over 65% in size
#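 TGF-beta reporter screen: HEPG2 CAGA-GFP, 1% FBS, 500 pg/mL TGF-beta final, 18 h; per-cell GFP summed per well; curves fitted and categorized by class.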
# * hit, by the source's call; u = inconclusive; x = no result shown; [ ] = remark or other dose. Unless noted, the call rests on the fitted dose curve; in most records, active means well fitted curve in the direction sought with a large enough effect; inconclusive means small, poorly fitted or top-dose-only effect, or another doubt; inactive means no such curve, though single readings can be large; an effect the other way counts as inactive or inconclusive.
SMILES,TDP1 cell noCPT,S-ASM inh,IL-1B inflam inh,HepG2 tox,TDP1 cell CPT,TGFb SMAD3 inh
Cc1ccc(-c2csc(NC(=O)c3ccc(-c4ccccc4)cc3)n2)o1,u,-10.1%,-23.3,-32.2%,16.4µM*,12.6µM*
CCOc1ccccc1NC(=S)NCCc1ccc(F)cc1,u,2.0%,0.9,-43.3%,u,u
CC1(C(=O)NS(=O)(=O)c2cccc(C#N)c2)CCN1C(=O)Cc1ccccc1Cl (stereo not given),-2.8%,x,4.0,14.8%,-16.8%,9.6%
CCSc1nc2ccc(C)cc2cc1C#N,0.5%,5.7%,9.8,-17.7%,-0.1%,-11.5%
COc1cccc(-c2ccc3ncnc(NCc4cnc(C)cn4)c3c2)c1,14.6µM*,x,x,x,23.1µM*,x
O=C(NC1CCN(C(=O)c2cccc([N+](=O)[O-])c2)CC1)c1ccccc1,-19.0%,1.8%,29.8,11.8%,-0.5%,2.8%
O=C1OC(NCc2cccnc2)(c2ccc(Cl)cc2)c2ccccc21 (stereo not given),-5.2%,2.6%,4.7,-26.4%,7.8%,1.4%
Cc1ccc(C)c(CN2C(=O)C(=O)c3ccccc32)c1,0.92µM*,x,x,7.0%,1.16µM*,5.7%
COc1ccc(C2/C=C\CN(S(=O)(=O)c3ccc(C)cc3)CC(=O)N2Cc2cccc(F)c2)cc1 (stereo not given),u,-7.4%,27.2,-18.4%,14.6µM*,-5.2%
COc1ccc2cc(-c3cc(C(=O)O)c4ccccc4n3)ccc2c1,u,100.1%,28.2,-57.3%,u,-3.4%
N=c1c2c(-c3ccccc3)c(-c3ccccc3)n(Cc3ccco3)c2ncn1CCCn1ccnc1,18.4µM*,4.7%,-23.4,-80.2%,18.4µM*,u
O=S1c2ccccc2Sc2ccccc21,-7.0%,1.6%,10.1,-6.7%,-9.7%,-8.8%
O=C(CC(O)c1ccncc1)c1ccccc1O (stereo not given),u,-0.4%,-63.0*,-44.2%,u,u
COc1ccc(C2C=C(c3ccccc3)Nc3nnnn32)cc1 (stereo not given),u,40.2%,1.8,-38.0%,-18.4%,-5.4%
c1ccc(-c2oc3ncnc(NCCCn4ccnc4)c3c2-c2ccccc2)cc1,18.4µM*,-3.8%,-78.7*,-38.0%,23.1µM*,u
O=C(CSc1nccn1Cc1ccc(Cl)cc1)Nc1nc2ccccc2s1,u,x,x,-62.5%,u,u
COc1cc(OC)c(OC)cc1/C=C1\CC(C)C/C(=C\c2cc(OC)c(OC)cc2OC)C1=O (stereo not given),18.4µM*,u,-83.6*,11.2µM*,18.4µM*,u
COc1cccc(C(C)(O)c2nc(-c3cccc(C(C)C)c3)cs2)c1 (stereo not given),23.1µM*,x,-82.5*,-64.1%,u,u
O=C(COc1ccc([N+](=O)[O-])cc1)NC(C(=O)O)C(O)c1cccc([N+](=O)[O-])c1 (stereo not given),-5.5%,0.2%,7.8,13.6%,16.7%,17.8%
O=S(=O)(NCc1ccco1)c1cnc(Cl)c(Br)c1,4.6%,4.5%,x,4.4%,-3.6%,-24.0%
Cc1cccc(NC(=O)C2CCN(S(=O)(=O)c3c(C)noc3/C=C/c3ccco3)CC2)n1,23.1µM*,4.6%,u,8.6%,16.4µM*,0.0%
COc1cc(/C=N/NC(N)=S)cc(Br)c1OCc1ccccc1F,6.51µM*,-23.3%,32.2,-50.9%,6.51µM*,u
CCC1(c2ccccc2)NC(=O)N(CC(=O)Nc2ccc(N3CCOCC3)cc2)C1=O (stereo not given),0.3%,1.6%,-9.9,-2.4%,-10.1%,0.6%
COc1ccc(C(=O)N2CCN(c3ccc(C)c(C)c3)CC2)cc1OC,16.4µM*,1.7%,21.1,3.5%,u,-5.3%
